Screens as filed in PubChem BioAssay.
Cruzain inh noDet: blocks cruzain activity in detergent-free assay; P25779; purified cruzain, Z-FR-AMC fluorescence, no detergent; Potency, µM, for inactives: max response, negative = inhibition, actives largely listed as inhibitors; 200,000 tested, 2.3% active; AID 1476;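 note: plate controls were enzyme without inhibitor for no effect and buffer without enzyme for full effect; nearly all actives have a fitted effect of over 40% in size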
Target sequence (P25779 123-467 limits assumed): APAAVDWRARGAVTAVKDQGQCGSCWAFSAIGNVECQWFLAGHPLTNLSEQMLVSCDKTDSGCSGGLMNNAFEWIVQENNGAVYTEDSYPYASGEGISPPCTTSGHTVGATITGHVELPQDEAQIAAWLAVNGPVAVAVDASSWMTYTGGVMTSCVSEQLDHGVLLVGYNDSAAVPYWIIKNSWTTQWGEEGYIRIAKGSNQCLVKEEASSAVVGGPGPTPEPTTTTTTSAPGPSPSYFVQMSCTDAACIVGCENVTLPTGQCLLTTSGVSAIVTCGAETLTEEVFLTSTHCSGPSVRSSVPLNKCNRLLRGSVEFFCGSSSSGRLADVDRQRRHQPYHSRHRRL
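Detergent-free condition (0.00005% Triton X-100) in acetate buffer pH 5.5 with DTT. 1.5 nM enzyme and compound were pre-mixed 15 min, then 2 uM Z-FR-AMC substrate added; reaction progress from fluorescence change between first and third reads (60 s).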
Cruzain inh Det: cruzain (T. cruzi) inhibition with detergent. P25779. purified cruzain, Z-FR-AMC fluorescence, 0.01% Triton. Potency, µM, without a hit: max response, negative = inhibition, most hits filed as inhibitors. 200,000 tested, 0.43% active. AID 1478;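 note: plate controls were neutral wells for no effect and buffer without enzyme for full effect; nearly all actives have a fitted effect of over 40% in size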
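In this qHTS format, compounds are incubated with 1.5 nM cruzain for 15 min at room temperature before 2 uM Z-FR-AMC is added. Release of AMC is followed at 360/450 nm, and progress is taken as the 60 s fluorescence difference.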
Giardia FBPA inh-1: Giardia lamblia aldolase inhibition; Potency, µM (titrated, usually from 59.6 µM), inactives show at the highest dose activity, negative = inhibition, hits mostly inhibitors; purified Giardia FBPA; 290,000 tested, 0.71% active; A8B2U2; note: nearly all actives have a fitted effect of over 55% in size
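Giardia FBPA (40 nM reagent) was preincubated 10 min at RT with compound (up to 57.5 uM final), then substrate plus GAPDH/TPI/NAD/arsenate coupling system with diaphorase/resazurin was added; resorufin fluorescence (525/598 nm) was read after 20 min.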
Giardia growth: Giardia lamblia growth inhibition; shares compounds with Giardia FBPA inh-1; 1,500 tested, 5% active; Giardia lamblia trophozoite growth inhibition; Potency, µM (highest dose often 57.5 µM), without a hit: top-dose activity change, negative = inhibition, actives largely listed as inhibitors;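 note: trophozoites exposed to compound for 48 h at 37 °C; nearly all actives have a fitted effect of over 70% in size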
Mammalian tox: toxic to mammalian cells in Giardia aldolase counter-screen; shares compounds with Giardia FBPA inh-1; mammalian cell viability counter-screen, qHTS; Potency, µM (doses to about 57.5 µM), inactives show at the top dose viability change, negative = toxicity, actives largely listed as inhibitors; 1,500 tested, 4% active; AID 2786;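 note: Chinese hamster ovary cells used as mammalian cytotoxicity surrogate; viability measured as cellular ATP by luminescence; compound exposure lasted 48 h before reading; nearly all actives have a fitted effect of over 60% in size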
Giardia FBPA inh-2: confirmation of Giardia fructose-bisphosphate aldolase inhibitors; shares compounds with Giardia FBPA inh-1; purified Giardia aldolase enzyme activity, qHTS; Potency, µM (highest dose often 57.5 µM), without a hit: top-dose activity change, negative = inhibition, actives largely listed as inhibitors; 1,500 tested, 5% active; note: nearly all actives have a fitted effect of over 45% in size
Rabbit FBPA inh: blocks rabbit muscle aldolase in Giardia aldolase selectivity test. shares compounds with Giardia FBPA inh-1. Rabbit muscle FBPA enzyme inhibition, selectivity counter-screen. Potency, µM (series often up to 57.5 µM), for inactives: at the highest dose activity, negative = inhibition, most hits filed as inhibitors. 1,500 tested, 4% active. AID 2794; note: nearly all actives have a fitted effect of over 60% in size
Target sequence (P00883 whole entry, looked up): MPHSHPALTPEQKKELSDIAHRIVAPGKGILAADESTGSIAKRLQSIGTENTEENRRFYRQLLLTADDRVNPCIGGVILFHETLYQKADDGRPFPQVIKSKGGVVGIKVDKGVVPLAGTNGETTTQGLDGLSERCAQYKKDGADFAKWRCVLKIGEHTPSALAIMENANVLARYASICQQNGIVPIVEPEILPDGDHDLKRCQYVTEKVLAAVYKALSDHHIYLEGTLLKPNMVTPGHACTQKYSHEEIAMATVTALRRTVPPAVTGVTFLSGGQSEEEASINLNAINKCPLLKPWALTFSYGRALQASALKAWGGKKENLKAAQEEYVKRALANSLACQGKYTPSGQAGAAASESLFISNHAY
GAPDH coupling: GAPDH inhibition flagged for Giardia aldolase hits | shares compounds with Giardia FBPA inh-1 | GAPDH coupling enzyme counterscreen, biochemical, qHTS | Potency, µM (titrated, usually from 57.5 µM), for the others: at the top dose activity change, negative = inhibition, actives largely listed as inhibitors | 1,500 tested, 6% active | AID 2795; note: nearly all actives have a fitted effect of over 55% in size
An asterisk follows results filed as active; [ ] = another dose, or the depositor's remark. The full list was thinned out, with hits kept by preference. Calls come from the whole dose curve; as a rule, active = well fitted curve in the direction sought with a large enough effect; inconclusive = small, poorly fitted or top-dose-only effect, or another doubt; inactive = no such curve, though single readings can be large; an effect the other way counts as inactive or inconclusive. Unless noted, % is set by controls: 0 for no effect and ±100 for the full control effect; potency is the fitted concentration of half-maximal effect.

For Cc1ccc(OCCn2c(CCNC(=O)C(C)C)nc3ccccc32)cc1 the results were Cruzain inh noDet -9%, Cruzain inh Det -6% and Giardia FBPA inh-1 2%.
For O=C(O)c1cccc(Cl)c1Cl the results were Cruzain inh noDet 4% and Cruzain inh Det 6%.
For COc1cc2c(cc1OC)CN(C(=O)Cn1ccccc1=O)CC2 the results were Giardia FBPA inh-1 -15%.
`CCOc1ccc(CN2C(=O)c3ccccc3Sc3ccc(C(=O)NCCc4ccccc4)cc32)cc1` gave Cruzain inh noDet inconclusive and Cruzain inh Det -6%.
For N#Cc1c(NC(=O)CCC(=O)O)sc2c1CCCCC2 the results were Giardia FBPA inh-1 16µM*, Giardia growth -6%, Mammalian tox 10%, Giardia FBPA inh-2 -18%, Rabbit FBPA inh -2% and GAPDH coupling -9%.
Screening CCOC(=O)c1sc(NC(=O)CSc2nncs2)c(C(=O)OCC)c1C returned Cruzain inh noDet inconclusive, Cruzain inh Det -9% and Giardia FBPA inh-1 5%.
Screening COc1cc(/C=N/Nc2nc3ccccc3s2)ccc1OC(=O)c1ccccc1F returned Cruzain inh noDet inconclusive, Cruzain inh Det -3% and Giardia FBPA inh-1 -4%.
Screening CC(=O)Nc1ccc(NC(=O)c2cccc(-c3cc4ccccc4oc3=O)c2)cc1 returned Giardia FBPA inh-1 4%.
Screening O=C(Nc1nnc(C2=COCCO2)o1)c1ccc(F)cc1 returned Giardia FBPA inh-1 32µM*, Giardia growth inconclusive, Mammalian tox 5%, Giardia FBPA inh-2 -7%, Rabbit FBPA inh -12% and GAPDH coupling -10%.
For COCCNC(=S)NN=C1CCCCCC1 the results were Giardia FBPA inh-1 20µM*, Giardia growth 29%, Mammalian tox -9%, Giardia FBPA inh-2 10%, Rabbit FBPA inh 10% and GAPDH coupling 19%.
Screening COc1ccc(N2C(=O)CC(NCC#N)C2=O)cc1 (stereo not drawn) returned Giardia FBPA inh-1 0%.
`CC(=O)Nc1c(C(=O)Nc2ccccc2F)oc2ccccc12` gave Cruzain inh noDet 2% and Cruzain inh Det 1%.
For COc1cc(OC)cc(C(=O)N2CCN(Cc3ccccc3[N+](=O)[O-])CC2)c1 the results were Giardia FBPA inh-1 18µM*, Giardia growth -1%[10.4 µM], Mammalian tox 1%, Giardia FBPA inh-2 7%, Rabbit FBPA inh 17% and GAPDH coupling 6%.
Nc1nc(=S)c2ncn(C3CCCC3)c2[nH]1 was read as Giardia FBPA inh-1 7.1µM*, Giardia growth -4%[38.3 µM], Mammalian tox 6%, Giardia FBPA inh-2 -5%, Rabbit FBPA inh -5% and GAPDH coupling -8%.
COc1cc(Br)c(CNc2cc(C)ccc2C)cc1OC was read as Giardia FBPA inh-1 20µM*, Giardia growth -19%, Mammalian tox -3%, Giardia FBPA inh-2 -3%, Rabbit FBPA inh 7% and GAPDH coupling 6%.
Screening CC(=O)OC[C@@H]1O[C@@H](O/N=C2/C[C@@H](O)[C@@H](O)[C@@H]3[C@H]4C(=O)N(c5ccc(F)cc5F)C(=O)[C@@H]4CC[C@H]23)[C@H](OC(C)=O)[C@H](OC(C)=O)[C@@H]1OC(C)=O returned Giardia FBPA inh-1 1%[12.9 µM].
CCOC(=O)N1CCN(Cc2ccccn2)CC1 was read as Cruzain inh noDet -4%, Cruzain inh Det -1%, Giardia FBPA inh-1 14µM*, Giardia growth 33%, Mammalian tox -10%, Giardia FBPA inh-2 0%, Rabbit FBPA inh 3% and GAPDH coupling 6%.
For CCc1nnc(NC(=O)CN2CCCC(C)C2)s1 (stereo not drawn) the results were Giardia FBPA inh-1 4µM*, Giardia growth -8%[10.4 µM], Mammalian tox 16%, Giardia FBPA inh-2 3%, Rabbit FBPA inh 4% and GAPDH coupling 15%.
`O=C(NC1CCCCCC1)C1CCN(C(=O)N2CCOc3ccccc32)CC1` gave Cruzain inh noDet -4% and Cruzain inh Det -3%.
Cn1cnnc1SCC(=O)c1cc2ccccc2o1 was read as Giardia FBPA inh-1 2%.
Screening O=C(CNCc1ccco1)Nc1cccc(S(=O)(=O)N2CCCCC2)c1 returned Giardia FBPA inh-1 18µM*, Giardia growth -4%[10.4 µM], Mammalian tox -7%, Giardia FBPA inh-2 5%, Rabbit FBPA inh 0% and GAPDH coupling 7%.
`S=C(Nc1ccccn1)c1ccccn1` gave Cruzain inh noDet -6%, Cruzain inh Det -5%, Giardia FBPA inh-1 3.2µM*, Giardia growth -9%[38.3 µM], Mammalian tox 13µM*, Giardia FBPA inh-2 inconclusive, Rabbit FBPA inh -29% and GAPDH coupling inconclusive.
For CCn1c(CCc2ccccc2)nc2ccccc21 the results were Giardia FBPA inh-1 14µM*, Giardia growth -15%, Mammalian tox -10%, Giardia FBPA inh-2 -4%, Rabbit FBPA inh -2% and GAPDH coupling -2%.
For COC(=O)c1ccc(NC(=S)NC2CC(C)(C)NC(C)(C)C2)cc1 the results were Cruzain inh noDet -7%, Cruzain inh Det -5% and Giardia FBPA inh-1 2%.
For CCCOc1ccc(/C=C/C(=O)Nc2ccc([N+](=O)[O-])cc2C)cc1OC the results were Cruzain inh noDet 6%, Cruzain inh Det 8% and Giardia FBPA inh-1 5%.
Screening COc1cccc(C(=O)NC(=S)Nc2nnn(C)n2)c1 returned Cruzain inh noDet -18%, Cruzain inh Det -1%, Giardia FBPA inh-1 1.6µM*, Giardia growth -18%[38.3 µM], Mammalian tox -1%, Giardia FBPA inh-2 -2%, Rabbit FBPA inh 5% and GAPDH coupling 7%.
COCCN1C(=O)c2[nH]nc(-c3ccccc3O)c2C1c1ccc(Cl)c(Cl)c1 (stereo not drawn) was read as Cruzain inh noDet -27% and Cruzain inh Det -16%.
For O=S1(=O)C2CC3C=CC2(CN1Cc1ccccc1)O3 (stereo not drawn) the results were Giardia FBPA inh-1 10%.
Cc1cccc(C(=O)Nc2cccc(C(=O)OCc3cc(=O)n4nc(C5CC5)sc4n3)c2)c1 was read as Cruzain inh noDet -6% and Cruzain inh Det -1%.
Screening COc1ccccc1NC(=O)Cn1c(=O)n(Cc2ccco2)c(=O)c2oc3ccccc3c21 returned Cruzain inh noDet -5% and Cruzain inh Det -2%.
For Cc1ccc(OCC(=O)N(Cc2ccccc2)c2ccccn2)cc1 the results were Giardia FBPA inh-1 -8%.
For Cc1[nH]n(-c2ccccc2)c(=O)c1C(c1ccccc1[N+](=O)[O-])C(C#N)C#N (stereo not drawn) the results were Giardia FBPA inh-1 -21%.
